Screens from PubChem BioAssay.
Pf Dd2 inh = Plasmodium falciparum Dd2 growth inhibition | P. falciparum Dd2 growth, SYBR Green, 72 h | Potency, µM (doses to about 28.9 µM), hits mostly inhibitors | 120,000 tested, 4.3% active; active = well fitted inhibition curve with a large enough effect; note: nearly all actives have a fitted effect of over 65% in size
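Infected erythrocytes (Dd2, 0.3% parasitemia, 2.5% hematocrit final) are added to compound in RPMI-1640/Albumax II medium, grown 72 h at 37C in low oxygen, then lysed with saponin/Triton-X containing SYBR Green and read by fluorescence.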
Hits are given with their value. The sample as a whole holds a higher share of hits than the screen did.

`CN1CCC(N2CC[C@H](c3nc4ccccc4[nH]3)C2)CC1` gave Pf Dd2 inh inactive.
For CC(=O)N(C1CC1)C1CCOC2(CCN(C(=O)c3sc(C)nc3C)CC2)C1 (configuration not stated) the results were Pf Dd2 inh inactive.
Screening c1ccc(Cn2cc(CN3CCCC3)c(-c3ccc4c(c3)OCO4)n2)cc1 returned Pf Dd2 inh 11.2µM.
Screening Cc1ccc(C(=O)N2CCc3sc(C(=O)NCc4ccc(C)o4)cc3C2)cc1 returned Pf Dd2 inh 11.2µM.
`CC1=C[C@@H](CNC(=O)NC(C)C)[C@H](C(C)C)C[C@H]1CC(=O)NCc1ccccn1` gave Pf Dd2 inh inactive.
For CCn1cc(S(=O)(=O)N(C)C2CCc3nn(C)c(=O)n3CC2)cn1 (configuration not stated) the results were Pf Dd2 inh inactive.
`CCc1ccc(CNC(=O)c2ccc(CSc3nc4ccncc4n3Cc3ccccc3)cc2)cc1` gave Pf Dd2 inh 10µM.
O=C(Cn1ccnc1)N1CCC(N2C(=O)C3(CCCC3)C2c2ccccc2)CC1 (configuration not stated) was read as Pf Dd2 inh inactive.
Screening O=C(C1CC1)N1CCc2nn(Cc3ccccc3)c(=O)n2CC1 returned Pf Dd2 inh inactive.
CCCNc1cc(N2CCC(CCC(=O)N3CCN(c4ccccc4F)CC3)CC2)ncn1 was read as Pf Dd2 inh 11.2µM.
`Cc1nn(CC(=O)NCc2ccccc2Cl)c(=O)c2nn(-c3ccccc3)c(C)c12` gave Pf Dd2 inh inactive.
CCCc1nnc(N2C[C@H]3COc4ccccc4C[C@@]3(C(=O)O)C2)s1 was read as Pf Dd2 inh inactive.
For Cn1cc(CN2C[C@@H]3C[C@H]2C(=O)N(CC2CC2)c2ccccc2O3)c2ccccc21 the results were Pf Dd2 inh inactive.
Screening COC(=O)NC(C)C(=O)N1Cc2cnc(Cc3ccc(OC)cc3)nc2C1 (configuration not stated) returned Pf Dd2 inh inactive.
COCCN1C(=O)c2ccccc2C(C(=O)NCCc2c[nH]c3ccccc23)C12CCCC2 (configuration not stated) was read as Pf Dd2 inh inactive.
CC1(C)[C@H](Cc2cc(CN3CCOCC3)on2)C[C@@H]1NS(=O)(=O)c1ccccc1 was read as Pf Dd2 inh inactive.
For Cc1ccccc1NC(=O)c1c(NC(=O)C(F)(F)F)sc2c1CCCCC2 the results were Pf Dd2 inh 10µM.
`COC(=O)[C@@H]1Cc2ncn(Cc3ccc(Cl)cc3)c2CN1S(=O)(=O)c1cccs1` gave Pf Dd2 inh inactive.
COc1ccc(C(=O)N2CCC(N3CCCC3=O)CC2)cc1 was read as Pf Dd2 inh inactive.
Screening COc1cc(OC)cc(C(=O)N2CCC(n3cc(-c4nc(C)no4)nn3)CC2)c1 returned Pf Dd2 inh inactive.
Cc1cn2nnc(C(=O)NC3CCN(Cc4ccccc4)CC3)c2c(=O)[nH]1 was read as Pf Dd2 inh inactive.
For Cc1ccc(CN2CCCC(c3nc(C(C)C)no3)CCNC(=O)CC2)o1 (configuration not stated) the results were Pf Dd2 inh inactive.
Cc1cn2cc(C(=O)N(CCCn3ccnc3)Cc3cccnc3)ccc2n1 was read as Pf Dd2 inh inactive.
For FC(F)(F)c1cccc(N2CCN(Cc3nnc(-c4ccccc4)o3)CC2)c1 the results were Pf Dd2 inh inactive.
`CCNC(=O)C1CCN(C(=O)CC(=O)Nc2ccccc2OCC)C1` (configuration not stated) gave Pf Dd2 inh inactive.
CN(C)S(=O)(=O)N1CC(c2nnc(-c3ccncc3)o2)C2(CCOCC2)C1 (configuration not stated) was read as Pf Dd2 inh inactive.
Screening CN(C)C(=O)N1CCCC(CCc2ccccc2C(F)(F)F)C1 (configuration not stated) returned Pf Dd2 inh inactive.
For O=C(Cn1nc2c(cc1=O)CCCCC2)NC1CCCc2c1[nH]c1ccccc21 (configuration not stated) the results were Pf Dd2 inh inactive.
Screening CCN1CCN(CCCNC(=O)c2cc3c(=O)n(C)c4ccccc4c3s2)CC1 returned Pf Dd2 inh 3.2µM.
CCC(=O)NCCC1CCN(C(=O)Nc2ccc(C)cc2)CC1 was read as Pf Dd2 inh inactive.
`Cn1cc(CN2C[C@H](C(=O)NCc3cccnc3)C[C@H]2c2cccc(C(F)(F)F)c2)cn1` gave Pf Dd2 inh inactive.
For O=C1c2c(-c3nc(-c4ccsc4)no3)nnn2CCN1Cc1ccc(F)cc1 the results were Pf Dd2 inh inactive.
`CC1=C[C@@H](CN(C)CCc2ccccn2)[C@H](C(C)C)C[C@H]1Cc1nnc(-c2ccccc2)o1` gave Pf Dd2 inh 2.2µM.
Screening O=C(CN1C(=O)CCC1=O)N1CCCCCCn2c(nnc2-c2ccc(F)cc2)CC1 returned Pf Dd2 inh inactive.
Screening COc1ccc(-c2noc(N3CCc4ccccc43)n2)cc1 returned Pf Dd2 inh inactive.
Screening COc1cccc(C(=O)NCCC2CCN(C(=O)Nc3ccc(C)c(F)c3)CC2)c1 returned Pf Dd2 inh inactive.
CCCCNC(=O)c1nnn2cc(C)[nH]c(=O)c12 was read as Pf Dd2 inh inactive.
O=C(c1cccnc1OC1CCN(Cc2ccccn2)C1)N1CCOCC1 (configuration not stated) was read as Pf Dd2 inh inactive.
COCCNC(=O)[C@@H]1C[C@H](Oc2cccnc2)CN1S(=O)(=O)c1ccc2c(c1)CCC2 was read as Pf Dd2 inh inactive.
Screening Cc1oc2c(c1C(=O)N1CCSCC1)CN(Cc1cccc(F)c1)CC2 returned Pf Dd2 inh 11µM.
Screening COC(=O)c1cc2sc(C)cc2n1Cc1cccc(OC)c1 returned Pf Dd2 inh 10µM.
Cc1ccc(NC(=O)CCNc2c(C)nc3cnccn23)c(F)c1 was read as Pf Dd2 inh inactive.
CN(C)c1cccc(C(=O)NC2CCN(c3cc(-c4ccc(Cl)cc4)[nH]n3)C2)c1 (configuration not stated) was read as Pf Dd2 inh 7.9µM.
Screening O=C(CC1CCOCC1)NCC1CCN(Cc2ccccc2F)CC1 returned Pf Dd2 inh inactive.
Screening COc1cc(C(=O)Nc2ccc(Cl)c(-c3nc4ncccc4o3)c2)cc(OC)c1OC returned Pf Dd2 inh inactive.
`O=C(c1ccccc1)N1CCCN(c2cc(-c3ccc(Cl)cc3)[nH]n2)CC1` gave Pf Dd2 inh inactive.
For O=C(NC1CCCN(c2cc(-c3ccc(F)cc3)[nH]n2)C1)C1CCCC1 (configuration not stated) the results were Pf Dd2 inh inactive.
Screening O=C(Nc1nc2n(n1)C(c1ccc(Cl)cc1)C=C(c1ccccc1)N2)c1ccco1 (configuration not stated) returned Pf Dd2 inh 13µM.
Cc1cc2cc(-c3c(C)noc3C)nc(NCC3CC3)c2o1 was read as Pf Dd2 inh inactive.
Screening CN1CC(=O)N(c2ccccc2F)Cc2c(NCC3CCCCC3)ncnc21 returned Pf Dd2 inh inactive.
Screening Cc1n[nH]c(C)c1CNC(=O)C12CCCC=C1N(Cc1ccccc1)C(=O)CC2 (configuration not stated) returned Pf Dd2 inh inactive.
